The other results are listed elsewhere or left out. Entries that show only a call come without a potency. Active and inactive are the calls of the source.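 The calls were made as follows: active = compounds that inhibited Clk3 enough in the ten-dose series to give a half-maximal potency; inactive = the rest.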

Chain of Dual specificity protein kinase CLK3 (Homo sapiens) (P49761 whole entry, looked up, canonical isoform): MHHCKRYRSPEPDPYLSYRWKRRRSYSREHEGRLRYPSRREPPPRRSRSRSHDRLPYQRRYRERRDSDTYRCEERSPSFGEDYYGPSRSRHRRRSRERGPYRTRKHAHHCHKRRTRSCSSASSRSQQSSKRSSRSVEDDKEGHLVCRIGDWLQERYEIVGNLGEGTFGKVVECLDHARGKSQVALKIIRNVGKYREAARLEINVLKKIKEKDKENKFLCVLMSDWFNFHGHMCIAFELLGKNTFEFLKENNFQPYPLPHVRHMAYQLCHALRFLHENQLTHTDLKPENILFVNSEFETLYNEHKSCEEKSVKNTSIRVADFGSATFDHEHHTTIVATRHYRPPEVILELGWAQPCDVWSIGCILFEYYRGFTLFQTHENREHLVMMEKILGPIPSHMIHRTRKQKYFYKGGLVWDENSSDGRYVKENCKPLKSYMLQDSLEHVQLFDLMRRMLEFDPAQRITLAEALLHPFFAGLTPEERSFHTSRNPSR

This assay concerns the target Dual specificity protein kinase CLK3 (Homo sapiens) (UniProt P49761). Briefly: Kinase Inhibition Study on Inhibitors of CDC-like Kinase 3 (Reaction Biology data). As to conditions: recombinant CLK3 kinase assay, 10 uM ATP. An excerpt: NIH Molecular Libraries Probe Production Centers Network [MLPCN] NIH Chemical Genomics Center [NCGC] MLPCN Grant: 1R03MH084827-01 Assay Submitter (PI): Tom Misteli NCGC Assay Overview: Alternative splicing of pre-mRNAs plays a major role in the regulation of eukaryotic gene expression. Alternative splicing is now thought to be one of the primary reasons for the complexity of higher organisms leading to an average of three protein isoforms per gene. Aberrant splicing can lead to a number of diseases and is known to play a role in rare genetic diseases such as progeria syndrome. Hutchinson-Gilford Progeria Syndrome (HGPS) is a pediatric premature aging disease caused by a spontaneous mutation in the lamin A/C (LMNA) gene due to a single point mutation in the lamin A gene effecting 1 in 4 million people. To identify both specific splicing modulators of the lamin A gene as well as general splicing modulators, a cell-based HTS assay was developed using a minigene reporter system (AIDs, 1459 & 1487). […] This AID summarizes the characterization of lead compounds in Clk3.
All kinase reactions were performed using 10 uM ATP in the assay. 100% activity was taken from kinase reactions with DMSO alone (the vehicle used for compound stock solutions).
For the compound `CN(Cc1cncn1C)c1ncnc2ccc(-c3ccc4c(c3)OCO4)cc12`, the result was inactive.
As for `CC(Nc1ncnc2ccc(-c3ccc4c(c3)OCO4)cc12)c1ccco1` (centres undefined), the Potency was 15 µM (active).
On the same count and under the same terms, in the case of `c1coc(CCNc2ncnc3ccc(-c4ccc5c(c4)OCO5)cc23)c1` it was 2.02 µM (active).
For the compound `c1nc(N2CCOCC2)c2cc(-c3ccc4c(c3)OCO4)ccc2n1`, the outcome was inactive.

These data come from PubChem BioAssay AID504428 (National Center for Advancing Translational Sciences (NCATS), 2011).
